Structures are written as SMILES. Inconclusive results are not listed. Active and inactive are the calls of the source. The call rests on the fitted dose curve; in most records, active means well fitted inhibition curve with a large enough effect; inconclusive means small, poorly fitted or top-dose-only effect, or another doubt; inactive means no such curve, though single readings can be large or run the other way.

The test deals with Neuropeptide S receptor (Homo sapiens) (UniProt Q6W5P4). Put plainly: Confirmation Concentration-Response Assay for Antagonists of the Neuropeptide S Receptor: Robust Characterization of Calcium Signal Transduction. To be noted: CHO-NPSR cells, NPS-induced calcium fluorescence (FDSS). From the text: NIH Chemical Genomics Center [NCGC] NIH Molecular Libraries Probe Production centers Network [MLPCN] MLPCN Grant: X01-DA026210-01 Assay Submitter (PI): Heilig, Markus Alexander NCGC Assay Overview: Neuropeptide S receptor (NPSR), previously known as GPR154, is a recently de-orphanized G protein coupled receptor. Its endogenous ligand is the 20 amino acids peptide Neuropeptide S (NPS). […] NPS and its receptor are found in various tissues. Specifically they are highly expressed in brain areas that have been implicated in modulation of arousal, stress and anxiety. Central administration of NPS in mice produces an unusual profile of activity by inducing wakefulness and arousal, while at the same time suppressing anxiety. Therefore, NPSR may represent a novel drug target for the treatment of sleep and anxiety disorders. To identify NPSR antagonists, we developed a cell-based assay with transfected NPS receptor. NPS can stimulate the production of cAMP as well as release intracellular calcium in Chinese hamster ovary cells stably expressing NPS receptor. This change in intracellular calcium can be detected using a calcium indicator dye on a calcium imaging plate reader system (FDSS). This particular assay uses a high density of sampling across concentration-response space to establish more confidence estimates of potency.
Sequence of Neuropeptide S receptor (Homo sapiens) (Q6W5P4 whole entry, looked up): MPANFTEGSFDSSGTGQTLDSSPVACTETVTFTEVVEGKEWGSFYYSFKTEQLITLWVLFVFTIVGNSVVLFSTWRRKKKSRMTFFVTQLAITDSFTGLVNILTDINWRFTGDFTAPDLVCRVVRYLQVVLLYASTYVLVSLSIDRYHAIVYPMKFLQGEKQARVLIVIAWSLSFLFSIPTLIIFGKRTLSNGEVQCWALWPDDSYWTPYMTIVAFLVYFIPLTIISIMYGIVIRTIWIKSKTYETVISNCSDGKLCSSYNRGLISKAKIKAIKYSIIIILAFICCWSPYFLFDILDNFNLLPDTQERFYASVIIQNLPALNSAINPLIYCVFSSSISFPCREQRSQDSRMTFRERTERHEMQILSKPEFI
NCGC Assay Protocol Summary: A Chinese hamster ovary (CHO) cell line stably expressing the NPS receptor (CHO-NPSR) was obtained from Dr. Heilig lab at NIAAA and maintained in F-12 Kaighn's media (Invitrogen, Carlsbad, CA, 21127) supplemented with 10 % FBS, 100 units/ml penicillin, 100 ug/ml streptomycin and 250 ug/ml geneticin at 37C, 5% CO2 in a humidified atmosphere. Before the assay, aliquots of cells were frozen and stored at -135C. The assay was performed on a FDSS-7000 kinetic plate reader in 1536-well format. For both agonist (1-220s) and antagonist (221-400s) phases, the maximums of kinetic fluorescence responses were converted separately into text files using the instrument's software data export utility. Data for agonist response were normalized to the controls for basal activity (DMSO only) and 100% activation (NPS). […] AC50 values were determined from concentration-response data modeled with the standard Hill equation. NPS 1536-well FDSS assay protocol: (1) Frozen CHO-NPSR cells were thaw, washed once with fresh media and resuspended in F-12 Kaighn's media supplemented with 10 % FBS, 100 units/ml penicillin and 100 ug/ml streptomycin. Cells were plated at 3 ul/well (1200 cells) to black, clear-bottom, tissue-culture treated 1536-well plates, and then cultured at 37C, 5 % CO2 for 16 to 30 hours. (2) Add 3 ul of calcium dye (from High Performance PBX Calcium Assay Kit, BD Biosciences). The calcium dye was prepared according to the manufactory's instruction. (3) Incubation at 37C, 5 % CO2 for 60 to 120 min. (4) Load plates to FDSS-7000. The following steps were performed on FDSS-7000. (5) Record fluorescent background (Ex 480 nm, Em 520-560 nm) for 10 s. (6) Add 23 nl/well of compound in DMSO solution. The final titration for each compound was between 0.6 nM and 46 uM. Record agonist response for 210 s. (7) Add 2 ul of stimulation reagent (1X HBSS buffer, 0.1% BSA, 60 nM NPS). Record antagonist response for 140 s. Keywords: MLSMR, MLPCN, NIH Roadmap, qHTS, NCGC, NPS, Neuropeptide S Antagonists
For the compound `Cc1c(P(=S)(c2ccccc2)c2ccccc2)[n+]2ccccc2n1Cc1ccccc1`, the Potency was 31.8 nM (active).

For `Cc1c(P(=S)(c2ccccc2)c2ccccc2)[n+]2ccccc2n1CCCCc1ccccc1`, the Potency was 1.1 nM (active). As to `Cc1c(P(=S)(c2ccccc2)c2ccccc2)[n+]2ccccc2n1CCc1ccccc1`, the Potency is 71.2 nM (active). For the compound `S=P(c1ccccc1)(c1ccccc1)c1cnc2ccccn12`, the Potency is 4000 nM (active). The figure for `Cc1nc2ccccn2c1P(=S)(c1ccccc1)c1ccccc1` is 1000 nM (active); for `C[n+]1cc(P(=S)(c2ccccc2)c2ccccc2)n2ccccc21` it is 2520 nM (active); for `Cc1c(P(=S)(c2ccccc2)c2ccccc2)[n+]2ccccc2n1CCCCCc1ccccc1` it is 12.7 nM (active). On to `Cc1c(P(=S)(c2ccccc2)c2ccccc2)c2ccccc2n1C`, for which the Potency was 2830 nM (active).

For `Cc1c(P(=S)(c2ccccc2)c2ccccc2)[n+]2ccccc2n1C`, the Potency is 50.4 nM (active). With `Cc1c(P(=S)(c2ccccc2)c2ccccc2)[n+]2ccccc2n1C/C=C/c1ccccc1`, the Potency was 0.938 nM (active). The figure for `Cc1c(P(=S)(c2ccccc2)c2ccccc2)[n+]2ccccc2n1CCCc1ccccc1` is 2 nM (active).

Source of the values: PubChem BioAssay AID434931 (National Center for Advancing Translational Sciences (NCATS), 2010).
